Compounds with a hit are over-represented: about 1.6% of the library has one in this group of screens.
SSB-PriA inh: blocks PriA binding to SSB C-terminal tail | AlphaScreen SSBct-PriA binding, biotinylated peptide | hit rate 0.6% among 430,000 | AID 1272365 | inhibition, % at 33 µM; in the data active means inhibition mostly above about 37%, no sharp cut-off; inactive means mostly below about 20%;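 further: plate controls were negative control peptide for no effect and reference peptide for full effect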
SARS 3CLpro inh: SARS-CoV 3CLpro protease inhibition; recombinant SARS-CoV 3CLpro, quenched FRET peptide cleavage; AID 1706; inhibition, % at 6 µM; hit rate 0.14% among 290,000; in the data active means inhibition above about 12%
BH1578 lux ind: quorum light induction in luxS cqsA deficient V. cholerae. V. cholerae BH1578 lux reporter, luminescence, 6 h. activation, % at 18.7 µM. hit rate 0.16% among 350,000. AID 588436; in the data active means activation mostly above about 9.7%, no sharp cut-off
PrP UTR inh: suppresses PrP 5' UTR mRNA reporter expression; inhibition, % (no concentration beside the values); cell-based PrP 5' UTR mRNA reporter, plate reader; hit rate 0.35% among 340,000; in the data active means inhibition above about 52%; further: 0 = median of the neutral control wells
PfHsp40 rescue: rescue of PfHsp40-mediated yeast toxicity. S. cerevisiae expressing PfHsp40, growth rescue, ATP luminescence. growth rescue, % at 12.5 µM. hit rate 0.68% among 340,000. AID 504582; in the data active means growth rescue above about 28%, passing the limit was not always enough;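 further: yeast W303a lacking pdr1 and pdr3 grown in galactose medium; growth measured after three days at 30 °C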
PrPC TRFRET: reduces human prion protein on the cell surface. P04156. cell surface PrPC, TR-FRET read-out. inhibition, % at 13.8 µM. hit rate 0.43% among 370,000. AID 720596; in the data active means inhibition above about 24%; further: 0% = median of the test wells and 100% = reference compound wells
PrPC confirm: cell surface PrPC inhibition, TR-FRET confirmation; hit rate 65% among 1,500; inhibition, % at 13.8 µM; shares compounds with PrPC TRFRET; cell surface PrPC level; AID 743200; in the data active means inhibition above about 25%
LD9 tox: LD9 cell cytotoxicity, PrPc inhibitor counter-screen; inhibition, % at 13.8 µM; shares compounds with PrPC TRFRET; hit rate 29% among 1,500; AID 743201; LD9 cells cytotoxicity, luminescence viability; in the data active means inhibition above about 9.5%
Numbers without * were called inactive; i = inactive; ? = inconclusive; . = no result shown; ! = not confirmed by another sample.

SMILES	SSB-PriA inh	SARS 3CLpro inh	BH1578 lux ind	PrP UTR inh	PfHsp40 rescue	PrPC TRFRET	PrPC confirm	LD9 tox
COc1cc(C(=O)Nc2scc(-c3ccc(C)cc3)c2C(=O)O)cc(OC)c1OC	-13	10	0	-25	0	60*	69*	-5
COc1ccc2[nH]c3c(=S)nc[nH]c3c2c1	-3	1	-1	-25	0	85*	104*	1
COCc1cc(=O)[nH]c(Nc2nc3ccc(C)cc3o2)n1	-2	2	12	-42	1	32*	13	48*
Brc1ccc2nc(-c3ccco3)c(Cc3ccccc3)n2c1	.	.	.	.	.	37*	66*	1
CCCC(=O)Nc1ccc(S(=O)(=O)N2CCOC(c3ccccc3)C2)cc1 (stereo unspecified)	10	.	.	.	.	.	.	.
COc1cc(CNc2ccc3[nH]c(=O)[nH]c3c2)ccc1OCc1ccc(F)cc1	19	-1	-2	-14	-1	8	.	.
O=C(O)CSc1ccc2ccccc2n1	1	1	i	-6	0	58*	58*	-1
Clc1ccc(Cn2ncc3c(N4CCCCC4)ncnc32)cc1	-16	0	0	-7	4	6	.	.
O=C1COc2cc(O)ccc21	1	.	i	-6	-1	28*	16	-1
O=C(NN1C(=O)c2cccc3cccc(c23)C1=O)c1ccncc1	-7	.	.	.	.	.	.	.
Cn1c2ccccc2c2cc(/C=N/NC(=O)c3ccccc3F)ccc21	.	5	-3	-21	-2	47*	14	0
C/C=C(/C)C(=O)Nc1cccc(C2=NOC3(C2)C[C@@H](C(N)=O)N(C(=O)[C@H]2CCC(=O)N2)C3)c1 (stereo partly specified)	-5	.	0	-13	0	2	.	.
Cc1ccc(CN2CCCCC(NC(=O)Nc3ccccc3-c3ccccc3)C2=O)cc1 (stereo unspecified)	.	.	.	.	.	30*	18	-3
Cn1c(SCC(=O)Nc2ccc(F)cc2F)nc2c(-c3ccccc3)csc2c1=O	3	.	.	.	.	.	.	.
O=C(Nc1oc2ccccc2c(=O)c1-c1ccc2c(c1)OCO2)c1ccco1	.	.	i	.	.	33*	28*	3
Clc1cccc(Cc2c(-c3ccco3)nc3ccc(Br)cn23)c1	.	.	.	.	.	42*	51*	-4
Cc1cc(OCCOc2cccc3cccnc23)cc(C)c1Cl	-6	-4	0	-31	1	8	.	.
COc1cccc(CNC(=O)C(=O)Nc2ccccc2)c1	-21	.	.	.	.	.	.	.
Cn1c(=O)c2c(nc(CN3CCc4ccccc4C3)n2Cc2ccccc2F)n(C)c1=O	-2	-7	.	-5	1	27*	-2	-3
COC(=O)Cc1c(C)c2ccc(OCC(=O)N3CCC(C)CC3)c(C)c2oc1=O	-4	0	i	-24	0	28*	40*	4
O=C(NCc1ccncc1)C(=O)Nc1nc(C23CC4CC(CC(C4)C2)C3)cs1	14	5	0	-17	-2	35*	36*	2
Cn1nc(CNS(=O)(=O)c2ccc(Br)s2)c2c1CCCC2	0	.	.	.	.	.	.	.
COc1ccc(S(=O)(=O)NCCc2nnc3ccc(SCC(=O)Nc4nc5ccccc5s4)nn23)cc1	-8	.	.	.	.	.	.	.
CCOC(=O)c1sc(NC(=O)Nc2ccccc2)cc1C	1	6	0	-70	1	35*	25*	22*
Cc1ccc(C(=O)OCC(=O)NCc2ccccc2)s1	.	.	0	.	.	5	.	.
SMILES	SSB-PriA inh	SARS 3CLpro inh	BH1578 lux ind	PrP UTR inh	PfHsp40 rescue	PrPC TRFRET	PrPC confirm	LD9 tox
Nn1c(SCc2ccc(Br)cc2)nnc1-c1n[nH]c2c1CCC2	.	.	.	.	.	25*	19	8
COc1cccc2sc3cc(NCc4ccc(C)o4)ccc3c(=O)c12	7	.	i	-39	1	37*	83*	3
CCOc1ccc(S(=O)(=O)NC[C@@](O)(c2ccccc2)C2CC2)cc1F	-6	.	.	.	.	.	.	.
CCOC(=O)c1ccc(-n2nc(C(F)(F)F)c3c(C)cc(=O)oc32)cc1	.	-7	.	.	.	.	.	.
CCCn1c(=O)c2sc(N3CCCC3)nc2n(CC(=O)NCc2ccccc2Cl)c1=O	-7	.	.	.	.	.	.	.
Cc1ccccc1-c1ccc(N2CCN(S(=O)(=O)c3ccc(Cl)s3)CC2)nn1	-2	.	.	.	.	.	.	.
CCn1cc(C2NC(=S)NC(C)=C2C(=O)Nc2ccccc2)c(C)n1 (stereo unspecified)	0	.	.	.	.	.	.	.
O=C(c1ccc(Br)o1)N1CCC2(CC1)NC(=O)N(Cc1ccccc1)C2=O	14	.	.	.	.	.	.	.
CC(=O)c1sc(NC(=O)CCOc2ccccc2)nc1C	-6	-1	1	-19	-1	35*	41*	-6
Cc1cc(C)c(S(=O)(=O)Cc2nc(-c3ccccc3)no2)c(C)c1	-6	.	.	.	.	.	.	.
CN(C)c1ccc(/C=C/c2cc[n+](C)c3ccccc23)cc1	19	-4	0	10	?	-124	.	.
Cn1c(=O)cc(OCCCC(=O)Nc2cc(-c3ccncc3)ccn2)c2ccccc21	.	.	.	.	.	27*	35*	13*
Cc1ccc2c(Nc3cccc(C(F)(F)F)c3)c(C(=O)N3CCC(C)CC3)cnc2n1	-5	.	.	.	.	.	.	.
Cc1ccc(OCc2nc3ccccc3n2C(C)C(=O)Nc2c(C)cccc2C)cc1 (stereo unspecified)	.	.	.	.	.	33*	26*	-3
CCCCN(CC)S(=O)(=O)c1ccc(C(=O)N(CCCN(C)C)c2nc3cc(C)cc(C)c3s2)cc1	29	-8	-6	-13	0	-9	.	.
CCCCCCSc1ccc(-c2nc3ccc(Cl)cn3c2NCCCC)cc1OC	-16	.	i	-11	-1	33*!	9	0
Brc1ccc2ncnc(NCc3ccco3)c2c1	2	2	-3	-10	1	26*	32*	13*
N#CNC(=Nc1cccc(F)c1)SCc1ccccc1F	-16	-3	0	-5	2	26*	17	8
CCOC(=O)c1ccc(NC(=O)c2nc(S(=O)(=O)Cc3ccccc3)ncc2Cl)cc1	-4	0	i	-5	-1	1	.	.
N#Cc1nc(Cc2ccccc2)oc1N1CCC(C(N)=O)CC1	-8	-6	-1	-17	1	-7	.	.
C=CCSc1nc(N)c(C#N)c(-c2ccccc2)c1C#N	-11	3	6	2	0	51*	10	-5
COc1ccc(N2CCN(C(=O)Cn3cncn3)CC2)cc1	-1	2	i	-11	0	-4	.	.
Cc1ccc2c(c1N)C(=O)c1ccccc1C2=O	10	.	0	-47	-3	-29	.	.

Source: PubChem
